These results are taken from the supplement of paper PMC4894684.

The experiment deals with Toxoplasma gondii RH (in HFF). The experiment in a line: parasite growth relative to the screen mean (all compounds = 100%); higher = less inhibition of parasite growth. The conditions noted are these: 5 µM; 72 h; oxygen 21 %. The gist of the method: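 Library compounds (10 mM DMSO stocks) were pin-transferred to 5 µM final onto confluent human foreskin fibroblasts in 96-well plates, then infected within 2 h with RH β-Gal–GFP Toxoplasma (MOI 1:5) and grown 72 h at 21% O2. Parasite number came from a CPRG β-Gal assay against in-plate standard curves. Growth is expressed relative to the screen mean (all compounds = 100%), averaged over two screens. Uninfected host-cell viability was checked by CellTiter-Blue.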

Where a name gives a salt, the structure may show the parent alone. ± gives the standard deviation of the averaged measurements.

Molecule `COC(=O)C1=C(C)NC(C)=C(C(=O)OC)C1c1ccccc1[N+](=O)[O-]` [Nifedipine] showed a parasite growth of 110 ± 36%.

`C[C@@H](NCc1cc(Br)cc2[nH]c(=O)c(=O)[nH]c12)P(=O)(O)O` returned a parasite growth of 109 ± 3.7%.

As to `CCn1c(=O)[nH]c2ccccc21`, the parasite growth was determined as 67.92 ± 0.3%.

For the molecule `O=C(NCCN1CCCCC1)c1ccc(I)cc1` [N-[2-(Piperidinylamino)ethyl]-4-iodobenzamide], the parasite growth worked out at 118 ± 12%.

With `CN1Cc2c(C(=O)OC(C)(C)C)ncn2-c2ccsc2C1=O`, the parasite growth turned out to be 55.6 ± 4.8%.

In turn, `Oc1ccc(Nc2nc(-c3ccc(Cl)cc3)cs2)cc1` returned a parasite growth of 26.9 ± 8%.

`CCCCCCNC(=O)Nc1ccc(S(=O)(=O)Nc2ccc(CCNC[C@H](O)COc3ccc(O)cc3)cc2)cc1` showed a parasite growth of 170 ± 26%.

Consider `FC(F)(F)c1cc(COC2CCCNC2c2ccccc2)cc(C(F)(F)F)c1` [L-733,060 hydrochloride], for which the parasite growth was 29.6 ± 16%.

`CC(C)C(=O)c1c(C(C)C)nn2ccccc12` [Ibudilast]: the parasite growth came to 75.7 ± 12%.

The molecule `CC(/C=C/c1cccc(Oc2ccc(F)cc2)c1)N(O)C(N)=O` (stereo unspecified) came in with a parasite growth of 184 ± 12%.

`Nc1ncnc2c1ncn2[C@@H]1O[C@H](CO)C[C@H]1O` [Cordycepin] registered a parasite growth of 122 ± 20%.

Molecule `O=C(O)C1=CCCNC1` [Guvacine hydrochloride] displayed a parasite growth of 132.34 ± 0.044%.

Regarding `CCOC(=O)N1CCC(=C2c3ccc(Cl)cc3CCc3cccnc32)CC1` [Loratidine], the parasite growth stood at 112 ± 4.8%.

As to `Clc1ccccc1CNCC1CCC(CNCc2ccccc2Cl)CC1` (stereo unspecified), the parasite growth was found to be 38.9 ± 23%.

`C#CCN1C(C)=C(C(=O)OC)C(c2cccc([N+](=O)[O-])c2)C(C(=O)OCC)=C1C` (stereo unspecified) showed a parasite growth of 157 ± 2.2%.

With `Nc1nc(NCC2CCC(CNS(=O)(=O)c3cccc4ccccc34)CC2)nc2ccccc12` (stereo unspecified), the parasite growth is less than 0%.
